CBX7 AlphaScr = CBX7 inhibition, primary AlphaScreen; hit rate 1.1% among 66,000; AlphaScreen His6-CBX7 / biotin-H3K27me3 peptide binding; hits give low values; normalised signal (fraction of DMSO) (test concentration not listed); AID 1224903; in the data active means normalised signal below about 0.5
Target sequence (O95931 whole entry, looked up): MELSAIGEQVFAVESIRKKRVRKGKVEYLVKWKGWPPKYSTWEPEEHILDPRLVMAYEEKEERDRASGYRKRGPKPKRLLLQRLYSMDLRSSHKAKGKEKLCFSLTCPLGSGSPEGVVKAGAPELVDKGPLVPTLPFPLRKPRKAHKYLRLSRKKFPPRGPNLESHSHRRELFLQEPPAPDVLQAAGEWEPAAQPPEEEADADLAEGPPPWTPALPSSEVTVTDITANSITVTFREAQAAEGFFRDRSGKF
A number is an active result; 0 = inactive; ! = repeats disagree. Many of the other results were omitted from the sample, so hits are more common in it than they were.

SMILES	CBX7 AlphaScr
Cc1ccc2nc(-c3cccnc3)c(Nc3ccc4c(c3)OCCO4)n2c1	0
CCN(c1ccccc1)S(=O)(=O)c1ccc2[nH]cc(C(=O)NCCCOC)c(=O)c2c1	0
CCC(C)NC(=O)c1cc2c(s1)CS(=O)(=O)C2 (stereo unspecified)	0
Cc1cc(OCc2nc(-c3ccncc3)no2)cc(C)c1Br	0
CCn1cnc2cc(NCc3ccccc3OC)ccc21	0
COc1cccc(NC2c3ccccc3C(=O)N2c2ccccn2)c1 (stereo unspecified)	0
COc1cccc(CNc2ccc3c(c2)nc(C)n3Cc2ccccc2)c1OC	0.31
CCc1ccccc1NC(=O)c1cccc2c1C(=O)N(c1ccc(OC)cc1)C2	0.14
Cc1ccc(Nc2c(-c3c[nH]c4ccccc34)nc3ccc(Br)cn23)cc1	0.49
CC(=O)Nc1ccc(NS(=O)(=O)c2cc(Br)cc3c2N(C(C)=O)CC3)cc1	0
CC(=O)Nc1nc(C)c(-c2csc(Nc3ccc(O)cc3)n2)s1	0
CC12CC3CC(C)(C1)CC(OCCNC(=O)Cn1ncc4c1-c1ccccc1OC4)(C3)C2	0
O=C(c1ccc2c(c1)N(Cc1ccc(F)cc1)C(=O)c1ccccc1S2=O)N1CCc2ccccc21 (stereo unspecified)	0
COc1ccc(N2Cc3cccc(C(=O)NCCc4ccc(OC)c(OC)c4)c3C2=O)cc1	0
Cc1ccc(CNC(=O)CN2C(=O)CC(C)(C)S(=O)(=O)c3ccccc32)cc1	0
CCN1CCCC1CNC(=O)c1cn(C2CCCCC2)c(=O)c2c1c1ccccc1n2C (stereo unspecified)	0
COc1ccc2c(c1)nc(C)n2Cc1ccccc1	0
CN(C(=O)c1ccc2c(=O)n3c(nc2c1)CCCCC3)c1ccc(Br)cc1	0
Cc1c(Cl)cccc1Nc1nc(-c2ccccn2)cs1	0.474
COc1ccc(NC(=O)c2cc(-c3ccc(OC)cc3)on2)cc1	0
O=C(NCc1ccccn1)c1ccc2c(=O)n(CCc3ccccc3)c(=O)[nH]c2c1	0
COc1ccc(C(=O)Nc2ccc3nc(N4CCC(C)CC4)cc(C)c3c2)cc1OC	0
Cc1ccc(Nc2nc(C(F)(F)F)c(-c3ccc(Cl)cc3)s2)cc1	0
COc1cccc(CNCc2cccnc2)c1OCc1ccccc1F	0
Clc1ccc(-c2nc3ncccn3c2Nc2ccc3c(c2)OCCO3)cc1	0
SMILES	CBX7 AlphaScr
CCC(C)NC(=O)C1CC(=O)N(CCc2ccc(C)cc2)C1 (stereo unspecified)	0
Cc1ccc(Nc2c(-c3ccc(N4CCOCC4)cc3)nc3sccn23)cc1C	0.49
Clc1ccc(-c2nc3ccccn3c2Nc2ccc3c(c2)OCCO3)cc1	0
COc1ccc(Cl)cc1NC1c2ccccc2C(=O)N1c1cccnc1 (stereo unspecified)	0
CCOc1ccc(CNC(=O)c2cc3c(-c4cccc(OC)c4)nn(C)c3s2)cc1	0
CCCCc1ccc(NC(=O)c2cnc3scc(C)n3c2=O)cc1	0
COc1ccc(OC)c(CNC(=O)CCCc2cn(C)c3ccccc23)c1	0.458
COc1ccc(-n2nc(C(=O)Nc3ccccc3OC)c3ccccc3c2=O)c(OC)c1	0
Cc1ccc(Cn2c(CCNC(=O)c3ccccc3)nc3ccccc32)cc1	0
c1ccc(-c2csc(Nc3ccc4c(c3)OCO4)n2)cc1	0.37!
Cc1nc2cc(NC(=O)c3ccc(S(=O)(=O)N(C)Cc4ccccc4)cc3)ccc2s1	0
Cc1cc(C)c(C#N)c(Nc2ccc(-c3ccccc3)cc2)n1	0
COc1ccc(CCNC(=O)C2c3ccccc3C(=O)N2CCc2ccc(C)cc2)cc1OC (stereo unspecified)	0
Cc1nc(SCC(=O)c2ccc3c(c2)OCCO3)c2cc(-c3ccccc3)sc2n1	0
Cc1ccc(NC(=O)CSc2nccn2-c2ccc(Cl)cc2)cc1	0
Cc1ccccc1-c1nc(C(=O)N2CCC(C(N)=O)CC2)c(C)o1	0
NC(=O)C1(N2CCCCC2)CCN(c2c(-c3ccccc3)c3cc(Cl)ccc3[nH]c2=O)CC1	0
CCCN1CCN(CCCNC(=O)COc2ccc3c(c2)C(=O)CC(C)(C)O3)CC1	0
COc1ccc(-n2ccnc2SCC(=O)Nc2ccc(C)c(Cl)c2)cc1	0.47
CCn1cnc2cc(NCc3ccc(C)cc3)ccc21	0
CCCCN(CCCNC(=O)c1cc(-c2ccncc2)nc2ccccc12)c1ccccc1	0
CC(C)C(=O)Nc1c(C(=O)c2ccc(Br)cc2)oc2ccccc12	0
CCCCn1cnc2cc(NCc3ccccc3OCC)ccc21	0.19
COCCN(CCOC)S(=O)(=O)c1ccc(C(=O)Nc2ccccc2-c2nc3ccccc3s2)cc1	0
CCN1CCN(c2ncc(C(=O)Nc3ccc4c(c3)OCCO4)c3ccccc23)CC1	0
SMILES	CBX7 AlphaScr
Cc1ccc(C)c(OCCCCCCc2c(C)n[nH]c2C)c1	0
CCc1nnc(NC(=O)c2ccc(S(=O)(=O)N3CCCC3)cc2)o1	0.454
O=C(c1nn2c(C(F)(F)F)cc(-c3ccccc3)nc2c1Cl)N1CCCCC1	0
COc1ccc(NCC(O)Cn2c(C)c(C)c3ccccc32)c(OC)c1 (stereo unspecified)	0
CCCCC(=O)Nc1c(-c2ccccc2)nc2ccccn12	0
COc1ccc(-n2cc(-c3ccccc3)nc2SCC(=O)NC2CCCCC2)cc1	0
O=C(NCc1ccc(F)cc1)c1ccc2c(c1)N(Cc1ccccc1)C(=O)CS2	0
CC(=O)c1cccc(Nc2nc(-c3cccs3)cs2)c1	0
Cc1ccc(NC(=O)Nc2ccc(Cc3ccncc3)cc2)cc1C	0
CCOc1ccc(N2C(=O)c3cccnc3C2Nc2ccc(Br)c(C)c2)cc1 (stereo unspecified)	0.164
COc1ccc(CN2C(=O)c3cccnc3C2Nc2ccc(Br)c(C)c2)cc1 (stereo unspecified)	0.149
CC(NS(=O)(=O)c1ccc(F)cc1)C(c1cccs1)N1CCN(c2ccccc2)CC1 (stereo unspecified)	0
CCN(CCNC(=O)c1csc2c1CCCC2)c1ccccc1	0
c1ccc(C(c2ccccc2)N2CCN(CCCc3c[nH]c4ccccc34)CC2)cc1	0
CCc1ccc(-c2nc(C(=O)NCCCN3CCOCC3)c(C)o2)cc1	0
O=C(Nc1ccc2c(c1)C(=O)NC2=O)c1ccc(Cl)cc1Cl	0
CC1(C)Cc2c(cnn2-c2ccc(F)cc2F)-c2nc3ccccc3nc21	0
CC(C)(c1ccccc1)c1ccc(OCCN2CCOCC2)cc1	0.297
COc1ccc(N2CCN(c3oc(COc4ccccc4C)nc3C#N)CC2)cc1	0
COc1ccccc1N1CCN(c2ncc(C(=O)NCc3cccnc3)c3ccccc23)CC1	0
Cc1nnc(SCC(N)=O)c2ccccc12	0
Cc1cccc(NC(=O)c2ccc(NC(=O)Cc3nn(C)c(=O)c4ccccc34)cc2)c1	0
CC(C)N(Cc1nc(-c2ccccc2)no1)C(=O)COc1ccc(Cl)cc1	0
c1nc(Oc2ccc3c4c2CCCN4CCC3)c2c3c(sc2n1)CCCC3	0.268
O=C(Cn1c2c(c(-c3ccccc3Cl)cc1=O)CCC2)NCCc1ccccc1	0
SMILES	CBX7 AlphaScr
COc1cccc(-n2ccnc2SCC(=O)Nc2cc(OC)ccc2OC)c1	0
O=C(CN1C(=O)CC(c2ccccc2)Sc2ccccc21)Nc1ccc(C(F)(F)F)cc1 (stereo unspecified)	0
Brc1ccc2[nH]c3c(c2c1)CCCC3NCc1ccccc1 (stereo unspecified)	0
Cc1n[nH]c(C)c1CCCCCOc1ccccc1F	0
Cc1cc(NC2c3ccccc3C(=O)N2Cc2ccccc2)ccc1Br (stereo unspecified)	0
CCCCCCOc1ccc(C(=O)Nc2ccccn2)cc1	0
COC(=O)c1c[nH]n2c(NC3CCCCCC3)c(-c3ccc(Cl)cc3)nc12	0
COc1cc(/C=C/c2cc(C(F)(F)F)[nH]c(=O)n2)ccc1OCc1ccc(Cl)cc1Cl	0.26
Cc1ccc(NC(=O)CSc2nccn2-c2ccc(F)cc2)cc1Cl	0

Screening results from PubChem.
